# High-throughput results deposited in PubChem by National Center for Advancing Translational Sciences (NCATS).
# This is a sample that favours compounds with a hit; in the whole collection about 9.3% have one here.
# Rab9 promoter act: activators of Rab9 promoter; Huh7 Rab9 promoter-luciferase reporter, luminescence, 24 h; Potency, µM (doses to about 9.22 µM), without a hit: at the top dose activation, negative = inhibition, usual class: activators; 320,000 compounds, 2.8% hits; AID 485297; also: % of control where 0% means no effect; nearly all actives have a fitted effect of over 60% in size
#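 Cells were plated at 1500 per well in reduced-serum medium with 10% FBS and left 2 h. Compound in DMSO was then added for 24 h at 37 °C. Reporter signal was read by luminescence after 10 min with luciferase detection reagent.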
# FLuc modulator: inhibits or activates purified firefly luciferase, miR-21 counter-screen; P08659; purified FLuc, Km substrates, luminescence inhibition; Potency, µM (highest dose often 57.5 µM), for the others: top-dose activity change, negative = inhibition, most hits filed as inhibitors; 360,000 compounds, 6.9% hits; AID 588342;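 also: plate controls were vehicle for no effect and reference inhibitor for full effect; nearly all actives have a fitted effect of over 55% in size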
# Target sequence (P08659 whole entry, looked up): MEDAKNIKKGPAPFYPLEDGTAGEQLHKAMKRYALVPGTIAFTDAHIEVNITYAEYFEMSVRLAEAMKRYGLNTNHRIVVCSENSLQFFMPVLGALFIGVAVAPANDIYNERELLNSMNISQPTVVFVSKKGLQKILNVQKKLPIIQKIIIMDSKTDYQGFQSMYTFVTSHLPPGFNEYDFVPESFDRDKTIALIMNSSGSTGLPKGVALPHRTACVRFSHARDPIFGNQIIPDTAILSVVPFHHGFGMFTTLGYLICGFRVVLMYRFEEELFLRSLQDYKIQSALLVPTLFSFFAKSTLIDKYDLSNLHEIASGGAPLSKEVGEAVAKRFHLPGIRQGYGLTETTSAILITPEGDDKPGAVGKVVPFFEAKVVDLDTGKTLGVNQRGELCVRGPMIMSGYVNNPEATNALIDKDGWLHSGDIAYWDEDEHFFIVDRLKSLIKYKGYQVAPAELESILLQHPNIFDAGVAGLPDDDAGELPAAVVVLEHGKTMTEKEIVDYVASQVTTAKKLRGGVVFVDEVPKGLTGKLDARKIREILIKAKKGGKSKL
#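 Purified P. pyralis luciferase (10nM final) with 10uM D-luciferin and 10uM ATP (Km levels) in 50mM Tris acetate pH 7.5, 10mM Mg acetate, 0.01% Tween-20, 0.05% BSA; qHTS 6-point titration, ~60 µM downward; luminescence read.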
# NPC1 promoter act: activators of NPC1 promoter; AID 485313; Huh7 NPC1 promoter luciferase reporter, 24 h; Potency, µM (highest dose often 9.22 µM), without a hit: at the top dose activation, hits mostly activators; 320,000 compounds, 2.4% hits; also: % of control where 0% means no effect; nearly all actives have a fitted effect of over 60% in size
#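 Luminescence read-out of NPC1 promoter-driven luciferase in stably transfected Huh7 cells; compounds delivered in DMSO and left 24 h at 37C, 5% CO2, qHTS titration format.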
# ELG1 repair inh: blocks ELG1-dependent DNA repair in HEK293T cells; HEK293T ELG1-luciferase reporter, luminescence, 16 h; DNA damage induced by 5-fluorouridine; Potency, µM (series often up to 46.1 µM), inactives show at the top dose activity change, negative = inhibition, most hits filed as inhibitors; 330,000 compounds, 2.3% hits; AID 504467; also: % is scaled to controls: 0 for no effect and ±100 for the full control effect; nearly all actives have a fitted effect of over 55% in size
#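 Reporter activity after DNA damage by 5-fluorouridine is monitored. Compound-treated cells incubate 16 hr at 37 °C, then ONE-Glo is added for 30 min before luminescence reading.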
# ELG1 genotox: inducers of genotoxicity in HEK293T ELG1-luciferase cells. HEK293T ELG1-luciferase reporter, luminescence, 16 h. Potency, µM (doses to about 46 µM), for inactives: at the highest dose activity change, positive = activation, most hits filed as activators. 330,000 compounds, 1.3% hits. AID 504466; also: % of control where 0% means no effect; nearly all actives have a fitted effect of over 60% in size
#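 HEK293T cells expressing luciferase-tagged ELG1 were treated with compound or DMSO for 16 hr at 37°C. Luciferase activity was then read after 30 min with ONE-Glo at room temperature; rising signal flags genetic stress.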
# SMN2 splice enh: enhancers of SMN2 splice variant expression | HEK293 SMN2-luciferase splicing reporter, luminescence, 30-36 h | Potency, µM (series often up to 46.1 µM), without a hit: top-dose activity change, positive = activation, hits mostly activators | 210,000 compounds, 2.8% hits | AID 1458; also: % of control where 0% means no effect; nearly all actives have a fitted effect of over 55% in size
#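 HEK293 cells carry an SMN2 […]–luciferase reporter in which exon 7 inclusion puts luciferase in frame. Cells were plated 10-12 h before compound addition, then incubated 30-36 h at 37C. ONE-Glo luminescence was read; sodium butyrate at 4.5 mM final served as control.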
# Numbers without * were called inactive; ? = inconclusive; / = no result given; [ ] = dose if it differs, or a comment. Calls follow the shape of the dose curve; as a rule, active = well fitted curve in the direction sought with a large enough effect; inconclusive = small, poorly fitted or top-dose-only effect, or another doubt; inactive = no such curve, though single readings can be large; an effect the other way counts as inactive or inconclusive. Potency is read from the fitted curve at half-maximal effect.
SMILES,Rab9 promoter act,FLuc modulator,NPC1 promoter act,ELG1 repair inh,ELG1 genotox,SMN2 splice enh
CN(C)S(=O)(=O)c1cccc(NC(=O)CO/N=C(\N)c2ccccc2)c1,-4%,?,2%,-1%,6%,/
O=c1[nH]c(SCc2ccccc2)nc2c1sc1ccccc12,2%,-7%,0%,5%,4%,14%
COc1ccc(-c2noc(-c3ccccc3-c3ccccc3)n2)cc1,-7%,?,0%,3%,1%,-9%
O=C(N/N=C/c1ccc(O)cc1)c1csc2c1CCCC2,23%,13µM*,22%,27%,9%,30%
Cc1cc(C)cc(NC(=O)C2CCN(S(=O)(=O)c3ccc4c(c3)oc(=O)n4C)CC2)c1,/,-9%,/,/,/,-2%
CCCCN(C(=O)CSc1nnc(Nc2ccccc2)s1)c1c(N)n(CCC)c(=O)[nH]c1=O,2%,15µM*,-1%,-5%,1%,/
O=C(CC1C(=O)N(c2ccccc2)C(=O)N1CCC1=CCCCC1)Nc1ccc(F)cc1 (stereo unspecified),/,?,/,/,/,1%
COc1ccccc1C1CN=NC12CCCc1ccccc1C2=O (stereo unspecified),2%,-2%,-4%,-4%,-4%,-2%
CCOC(=O)c1cc(-c2ccc(C)cc2)n(CCC(=O)N2CCN(c3ccccn3)CC2)c1C,-5%,-1%,-4%,21µM*,-12%,-27%
N#Cc1c(N2C(=O)Nc3ccccc3N2O)sc2c1CCCC2,8%,13µM*,18%,?,11%,-7%
COc1ccc(Cl)cc1S(=O)(=O)N(C)CC(=O)N1CCOCC1,-4%,2%,-4%,5%,0%,/
Cc1ccc2oc(C(=O)N(Cc3ccncc3)CC3CCCO3)c(C)c2c1 (stereo unspecified),?,11µM*,?,?,?,/
CC(=O)c1cccc(NC(=O)c2ccc3ccccc3c2)c1,2.8µM*,1.9µM*,3.2µM*,?,?,/
COc1ccc(NC(=S)N2CCCCCC2)cc1OC,-1%,3%,0%,0%,3%,14%
O=C(Nc1cccc(S(=O)(=O)N2CCCCC2)c1)c1ccc2c(=O)n3c(nc2c1)CCCCC3,-20%,?,-10%,4.1µM*,-8%,/
Cc1ccc(C(C)C)c(OCC(=O)Nc2ccc(-c3nc4ncccc4o3)cc2C)c1,/,2%,/,/,/,-6%
CC1CCN(c2nc(-c3ccncc3)nc3ccccc23)CC1,-3%,2%,-3%,?,-6%,0%
COc1cccc(NC(c2nnc(-c3ccccc3)o2)c2ccc(F)cc2Cl)c1 (stereo unspecified),/,-4%,/,/,/,-3%
Cc1ccc(NC(=O)c2c(C(=O)Nc3ccccc3)sc3nc(C)cc(=O)n23)c(C)c1,/,-3%,/,/,/,-1%
NC(=O)C1CCN(c2nc(-c3ccc(Br)cc3)cs2)CC1,2.5µM*,-13%,?,?,6.5µM*,4µM*
CCN(CC)C(=O)CSc1nc(N)c(C(=O)Nc2ccc(OC)cc2)s1,-2%,24µM*,1%,?,-4%,-23%
COc1ccc(C)cc1NC(=O)CCNC(=O)Cn1cnc2ccccc2c1=O,0%,-1%,-7%,-10%,-6%,/
O=C(c1cc(-c2ccccc2)nc2ccccc12)N1CCN(C2CCS(=O)(=O)C2)CC1 (stereo unspecified),2%,27µM*,0%,6%,1%,/
O=C(NC1CC1)c1sc2cc([N+](=O)[O-])ccc2c1Cl,12%,?,13%,?,1%,3%
CC1CCN(c2nc(-c3ccc(C(C)(C)C)cc3)nc3ccccc23)CC1,/,5.4µM*,/,/,/,-1%
SMILES,Rab9 promoter act,FLuc modulator,NPC1 promoter act,ELG1 repair inh,ELG1 genotox,SMN2 splice enh
COc1ccc2c(c1)O/C(=C\c1sccc1C)C2=O,?,0.17µM*,?,?,18µM*,?
CCCCc1cc2c(cn1)=C(OC(=O)c1cccs1)C(C)(OC(=O)CC)C(=O)C=2 (stereo unspecified),/,/,/,/,/,13%[9.22 µM]
CCN(CC)S(=O)(=O)c1cccc(N=NC2=C(O)CCCC2=O)c1,7%,-3%,7%,8%,1%,-15%
O=C(O)c1ccc(/C=C(\c2nc3ccccc3[nH]2)c2nc3ccccc3s2)cc1,-1%,15µM*,2%,?,-7%,/
CCOc1ccc2nc(NC(=O)c3ccccc3)sc2c1,/,0.54µM*,/,/,/,1.3µM*
COc1ccc(C(C(=O)NC2CCCCC2)N(Cc2cccs2)C(=O)Cc2c[nH]c3ccccc23)cc1 (stereo unspecified),-5%,-5%,-2%,?,1%,-20%
NC(=O)c1cccnc1Nc1ccccc1F,15%,-14%,17%,?,?,21%
Cc1cc(N)c2ccccc2[n+]1CCCCCCCCCC[n+]1c(C)cc(N)c2ccccc21,-38%[46.1 µM],/,-30%[46.1 µM],/,/,-44%
O=c1[nH]c2ccc(NCc3ccc(F)cc3)cc2[nH]1,15%,17µM*,14%,?,-6%,/
CC1CCN(C(=O)COC(=O)c2cccc(S(=O)(=O)N(C)c3ccccc3)c2)CC1,4%,11µM*,-1%,12%,-1%,/
Cc1ccc(NC(=O)NCCN2C(=O)C3C4C=CC(C4)C3C2=O)cc1 (stereo unspecified),1.6µM*,17µM*,2.5µM*,?,7.3µM*,11µM*
N/C(=N\OC(=O)c1cccc2ccccc12)c1ccccn1,?,1.2µM*,?,?,10µM*,/
CC1CN(C2=N/C(=C/c3ccc4c(c3)OCO4)C(=O)N2)CC(C)O1 (stereo unspecified),0%,-6%,0%,21µM*,-8%,/
C[n+]1c(/C=C/c2ccc(O)cc2)ccc2ccccc21,-2%,13µM*,-7%,8%,3%,/
O=c1c2ccccc2nc(SCc2nc3ccccc3s2)n1CCCO,2.8µM*,13µM*,?,?,?,14µM*
O=C(CSc1nnc(NC(=O)NC2CCCCC2)s1)Nc1ccccc1F,/,3µM*,/,/,/,/
Clc1ccc(CN2CCN(c3ncnc4scc(-c5cccs5)c34)CC2)cc1,-31%,3%,0%,23µM*,-9%,-41%
CCOc1ccc(C2C(=O)N(C3CCCCCC3)CC(=O)N2Cc2ccc(C)cc2)cc1OC (stereo unspecified),/,6%,/,/,/,/
Cc1ccc(/C=N/Nc2ccc(Cl)nn2)cc1,3.2µM*,?,1.8µM*,?,?,/
Clc1cccc(Cl)c1CSc1cc2c(nn1)-c1ccccc1CC2,26%,?,17%,?,13%,-4%
CC(C)C(=O)N/N=C/c1ccc(OCc2ccccc2)cc1,1%,-14%,2%,2%,4%,-6%
Cc1cccc(-c2nc(N)nc(N)n2)c1,?,?,21%,?,?,/
